BH1578 lux ind = inducers of Vibrio cholerae quorum light production without autoinducers; V. cholerae BH1578 lux reporter, luminescence, 6 h; activation, % at 18.7 µM; 350,000 compounds, 0.16% hits; in the data active = activation mostly above about 9.7%, no sharp cut-off
GDH-TPI counter = inhibits GDH-TPI coupling enzymes, artifact for Mtb FBA screen. inhibition, % at 4.8 µM. 360,000 compounds, 1.2% hits. GDH-TPI coupled enzyme counterscreen, NADH absorbance. AID 588335;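 also: 0% = DMSO wells and 100% = wells lacking the enzyme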
CCHFV vOTU inh = blocks the CCHF virus ovarian tumor domain protease. inhibition, % at 11.5 µM. AID 651958. 370,000 compounds, 0.55% hits. CCHFV vOTU protease, Pep-AMC fluorescence; also: 0% = vehicle wells with enzyme and 100% = no enzyme wells
FBA Mtb inh = inhibits M. tuberculosis FBA enzyme | P9WQA3 | purified M. tuberculosis FBA, fluorescence read-out | inhibition, % at 1 µM | 360,000 compounds, 2.3% hits; in the data active = inhibition above about 27%;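 also: 0% = vehicle and 100% = reference inhibitor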
Target sequence (P9WQA3 whole entry, looked up): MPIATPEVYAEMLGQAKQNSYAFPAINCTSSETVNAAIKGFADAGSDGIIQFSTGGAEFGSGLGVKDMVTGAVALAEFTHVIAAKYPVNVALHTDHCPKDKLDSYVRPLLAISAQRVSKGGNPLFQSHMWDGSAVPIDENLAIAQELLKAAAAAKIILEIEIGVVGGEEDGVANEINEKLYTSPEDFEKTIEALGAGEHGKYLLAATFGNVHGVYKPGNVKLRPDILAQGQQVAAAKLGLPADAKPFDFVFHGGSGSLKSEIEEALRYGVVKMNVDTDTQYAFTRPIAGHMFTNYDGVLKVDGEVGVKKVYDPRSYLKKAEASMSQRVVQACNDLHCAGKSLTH
An asterisk follows results filed as active; i = inactive; . = not tested or not shown; + = active, no number. Rows were chosen to be rich in hits. Some 3.9% of all compounds tested hit in one or more screens of this group. Rule as the data show it, unless noted: active = inhibition above about 30%; inactive = the rest.

SMILES | BH1578 lux ind | GDH-TPI counter | CCHFV vOTU inh | FBA Mtb inh
CC(=O)Nc1nc2n(n1)C(c1ccccc1)C=C(c1ccccc1)N2 (centres undefined) | 10.0 | 6.4 | . | 49.7*
COc1ccc2cc3c(N)nn(C(=O)c4ccccc4Cl)c3nc2c1 | -0.5 | 35.8* | 6.5 | -4.8
O=C(/C=C/N1CCOCC1)c1ccc(-c2ccccc2)cc1 | i | 38.0* | . | -4.8
O=C(N/N=C/c1ccc(OCc2ccccc2)cc1)c1ccncc1 | -0.2 | 7.1 | 11.1 | -2.1
CCc1nnc(NS(=O)(=O)c2ccc(NC(=O)c3ccccc3C)cc2)s1 | -4.8 | 22.1 | -5.9 | 12.3
COc1cccc2c1cc1c(=O)n(CC(=O)N3CCCCCC3)nc(C)n12 | -0.4 | 12.6 | -41.1 | +
CC(=O)NC(CSC(CC(=O)c1ccco1)c1ccc(C)cc1)C(=O)O (centres undefined) | -0.4 | 31.4* | 9.7 | 5.4
CCNC(=O)C1(C)CCCN(C(=O)COCc2ccccc2)C1 (centres undefined) | -0.2 | 7.1 | -4.5 | 2.2
COCCCNC1=C(C#N)C(=O)NC2(CCCC2)S1 | 0.7 | 10.6 | -2.0 | -0.5
CC(=O)c1cccc(NCC(=O)Nc2cc(S(=O)(=O)N3CCCCC3)ccc2C)c1 | -1.3 | 0.4 | 5.0 | 1.5
O=c1c2ccccc2n(CC(O)CN2CCCCC2)c2ccccc12 (centres undefined) | 0.3 | 3.9 | -124.7 | 108.5*
COC(=O)C(CSCc1ccccc1)NC(=O)CCNC(=O)OCc1ccccc1 (centres undefined) | i | -4.0 | 6.0 | 0.1
O=C(O)c1ccc(-n2cccc2/C=N\NC(=O)c2cc3cc(Br)ccc3o2)cc1 | -0.3 | 35.9* | 18.2 | 1.7
CNC(=S)N(C)CCc1cc2c(c(OC)c1C=C1C(=O)NC(=O)NC1=O)OCO2 | i | 37.9* | 2.4 | -1.4
Oc1cccc(C=NNc2ccccn2)c1 | -1.3 | 14.2 | -3.6 | -2.3
O=C(NCc1cccnc1)/C(=C/c1ccc(-c2ccc(Cl)cc2)o1)S(=O)(=O)c1ccccc1 | -0.5 | 40.5* | -7.9 | 5.0
COc1c(/C=N/Nc2ccc(C(=O)O)cc2)c(CCN(C)C(C)=O)cc2c1OCO2 | -0.6 | 36.7* | 6.6 | -1.8
CCOC(=O)C1Nc2ccccc2C2C(O)C(O)CC12 (centres undefined) | -2.4 | 17.6 | 61.1* | 3.5
Cc1c(OCC(=O)NCc2ccccn2)ccc2c3c(c(=O)oc12)CCCC3 | 0.2 | 6.5 | 6.9 | 2.5
CCOC(=O)c1ccc(Nc2c(CC)c(C)nc3ncnn23)cc1 | -1.4 | 32.0* | 13.8 | 1.3
CCN(CC)c1ccc(/C=N\NC(N)=O)cc1 | -0.6 | 48.1* | -20.3 | 26.3
Cc1c(C)c2c(OCC(=O)NCC3CCC(C(=O)O)CC3)cc3c(c2oc1=O)CCC(C)(C)O3 (centres undefined) | -0.3 | 7.6 | -59.3 | 120.1*
CCc1nn(CC(=O)NCCCN2CCOCC2)c(=O)c2cc3c(OC)cccc3n12 | -2.6 | 15.7 | -41.7 | 112.4*
CC(C)(C)C(=O)Nc1ccc(/C=C/C(=O)c2ccco2)cc1 | -0.8 | 49.0* | -8.1 | 2.3
CCN(C(=O)CCN1C(=O)S/C(=C\c2ccccc2)C1=O)C1CCS(=O)(=O)C1 (centres undefined) | 1.1 | 42.9* | 16.1 | -1.9
SMILES | BH1578 lux ind | GDH-TPI counter | CCHFV vOTU inh | FBA Mtb inh
CCOc1cc(N2CCOCC2)c(OCC)cc1NC(=O)C(C)Oc1ccccc1 (centres undefined) | -7.1 | -6.0 | -2.0 | 0.0
NS(=O)(=O)c1ccc(CCNC(=O)c2cc(=O)[nH]c3ccccc23)cc1 | 0.1 | 14.2 | -4.2 | 4.1
COc1cc(/C=N/Nc2ccc(S(N)(=O)=O)cc2[N+](=O)[O-])cc(OC)c1O | i | 41.5* | 9.6 | -22.9
CCOC(=O)CN1C(=O)S/C(=C/C=C/c2ccc(N(C)C)cc2)C1=O | i | -2.5 | 22.2 | -6.1
CCOc1ccccc1-n1c(N)c(C(N)=O)sc1=S | -1.0 | 31.5* | 5.5 | -1.9
COc1cccc(NC(=O)CS(=O)(=O)Cc2nc(-c3ccc(C)cc3)oc2C)c1 | -5.3 | -1.7 | 16.8 | -1.8
COc1ccc(CNC(=O)CC(C)CC2=NS(=O)(=O)c3ccccc3N2)cc1 (centres undefined) | -0.3 | -6.2 | 0.6 | -1.2
Cc1cc(=O)c2ccccc2s1 | i | 31.9* | 22.1 | -3.2
COc1ccccc1OCCNC(=O)c1ccccc1OCc1c(C)noc1C | -2.0 | -8.1 | 15.7 | 1.2
Cc1[nH]n(-c2ccccc2)c(=O)c1/C=N/NC(=O)c1ccc(O)cc1O | 1.4 | 35.7* | . | 16.0
CCOC(=O)c1cc2c(ccc3ccccc32)oc1=O | i | 6.7 | -342.5 | +
Cc1ccc(/C=N/NC(=O)c2ccc(NC(=O)c3ccccc3Cl)cc2)o1 | 4.0 | 49.1* | 2.1 | -5.8
COC(=O)c1nc(-c2ccccc2)oc1N(C)C | -0.4 | 18.7 | -62.8 | 172.9*
Cc1ccc(N=C2NC(=O)/C(=C/c3cccnc3)S2)c(C)c1 | 0.5 | 33.2* | 0.3 | -1.2
CC1(c2ccncc2)Nc2ccccc2-c2nc3ccccc3n21 (centres undefined) | -0.3 | 7.5 | -226.0 | 158.2*
Cc1ccccc1OCCCC(=O)Nc1ccc(N2CCOCC2)cc1 | -5.0 | 1.6 | -5.9 | 0.7
CCN(C(=O)CSc1nnc(-c2ccccc2C)n1C)c1c(N)n(Cc2ccccc2)c(=O)[nH]c1=O | -2.3 | 3.5 | 0.2 | 0.7
COc1ccc(-c2cc(C(=O)Oc3ccc([N+](=O)[O-])cc3)c3ccccc3n2)cc1 | -0.3 | 22.8 | -121.7 | +
CC(=O)Nc1cccc(NC(=S)Nc2cccc3ccccc23)c1 | i | 1.3 | -16.0 | 3.1
CN(C)CCCNc1nc(N)c([N+](=O)[O-])c(NCc2ccccc2)n1 | -0.8 | 41.0* | 3.3 | 0.9
CCC1c2ccccc2C(=O)C1C(N)=O (centres undefined) | -0.1 | 5.2 | 4.8 | 6.0
COc1ccc(CN2CCN(Cc3ccccc3)C(CCO)C2)cc1OC (centres undefined) | -0.5 | 2.1 | -7.7 | 3.2
Cc1cc(C(=O)O)ccc1-c1ccc(CO)o1 | i | 6.3 | -11.7 | 161.0*
CCCn1c(SCC(=O)Nc2nonc2C)nnc1-c1ccoc1C | -0.4 | -1.2 | 7.0 | +
COc1cc(/C=N/Nc2nc(=O)[nH]nc2C)cc([N+](=O)[O-])c1O | 1.5 | 38.0* | 4.2 | -11.5
SMILES | BH1578 lux ind | GDH-TPI counter | CCHFV vOTU inh | FBA Mtb inh
CCc1cc(=O)oc2c3c(cc(OCC(=O)NCCC(=O)O)c12)OC(C)(C)CC3 | 1.5 | 11.6 | -185.2 | 177.0*
O=C(CSc1nc2ccccc2[nH]1)NN=Cc1ccccc1C(=O)O | . | . | 0.9 | .
CCCN(CC(=O)Nc1ccccc1C)C(=O)C1CC(=O)N(c2ccccc2OCC)C1 (centres undefined) | -0.3 | 0.0 | -4.5 | -2.1
CCCCCCC[C@@H](C/C=C/CCC(=O)N(C)C/C(=C/Cl)C/C(=C\C(=O)N1CC(OC)=CC1=O)OC)OC | i | 8.3 | 12.4 | -0.6
Cc1csc(NC(=O)/C=C/c2ccc3c(c2)OCO3)n1 | -0.3 | 35.4* | 0.4 | -1.2
CCOC(=O)C1=C(C)NC(SC(C)=O)=NC1c1ccc(OC(C)=O)c(OC)c1 (centres undefined) | -0.9 | 36.3* | -3.3 | 4.5
CC(c1ccccc1)N(C)C(=O)CSc1nnc(C2CC2)n1C1CC1 (centres undefined) | -2.5 | -2.1 | 5.0 | -0.4
COc1ccc(OC)c(C(=O)c2c(C)oc3cc([N+](=O)[O-])c(O)c([N+](=O)[O-])c23)c1 | i | 36.2* | 2.6 | -13.0
CC(=O)N(CN1C(=O)c2ccccc2C1=O)c1cccc(C)c1 | i | 7.1 | -1.4 | 1.9
Cn1c(=O)c2[nH]c(CCCc3nc4ccccc4[nH]3)nc2n(C)c1=O | -0.7 | 1.8 | 13.4 | -0.1

Screens as filed in PubChem.
